Screening data: PubChem, National Center for Advancing Translational Sciences (NCATS)
HT1080NT lethal – kills 2HG-producing HT-1080-NT fibrosarcoma cells; 360,000 compounds, 1.6% hits; HT-1080-NT fibrosarcoma viability, CellTiter-Glo ATP luminescence, 48 h; Potency, µM (top dose mostly 46.1 µM), for inactives: at the top dose activity, negative = less viability, most hits filed as cytotoxic;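 further: NT is the 2HG producing partner of a matched IDH1 knockdown line; potency means the concentration at half of the fitted maximal effect; 0% = DMSO-treated cells and -100% = media-only wells without cells; nearly all actives have a fitted effect of over 55% in size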
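Read-out is CellTiter-Glo luminescence after 10 minutes at room temperature, following 48 hours' compound treatment of HT-1080-NT cells (750 cells/well, RPMI, 5% FBS, 37 degrees C).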
TDP1 cell CPT – DT40-hTDP1 cell growth loss with CPT; Potency, µM (top dose mostly 46.2 µM), without a hit: at the highest dose activity change, negative = growth inhibition, usual class: inhibitors; 420,000 compounds, 12% hits; chicken DT40 Tdp1-/-;hTDP1 cells + 20 nM CPT, ATP luminescence, 48 h; further: potency means the concentration at half of the fitted maximal effect; nearly all actives have a fitted effect of over 55% in size
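Chicken DT40 Tdp1-/- cells complemented with human TDP1, 400 cells/well, exposed to compounds plus 20 nM camptothecin for at least 48 h at 37 C; viability read as ATP content by CellTiter-Glo luminescence.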
uPA generation – blocks generation of uPA at the cell surface; cell surface uPA generation assay, qHTS; Potency, µM (top dose mostly 38.3 µM), for inactives: at the top dose activity change, negative = inhibition, hits mostly inhibitors; 330,000 compounds, 0.31% hits; active means well fitted inhibition curve with a large enough effect; inconclusive means small, poorly fitted or top-dose-only effect; inactive means no such curve, though single readings can be large or run the other way; tested in mouse RAW 264.7 cells; further: potency means the concentration at half of the fitted maximal effect; nearly all actives have a fitted effect of over 55% in size
IL1B secr inh – inhibitors of inflammasome signaling (IL-1 beta secretion) | THP-1 LPS/ATP IL-1B secretion, AlphaLISA, 16 h; active compounds read low | activity change, % at 57.5 µM | 360,000 compounds, 4.7% hits | AID 743279; in the data active means activity change below about -50%; inconclusive means mostly about -30% to -49%
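Secreted IL-1B measured by AlphaLISA bead assay after 16 h compound exposure of THP-1 cells; compounds (final up to 57.5 uM) added 1 h before LPS (250 ng/mL) and ATP (1.25 mM) stimulation; lower signal means less secretion.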
DT40 TDP1 no CPT – qHTS for Inhibitors of human tyrosyl-DNA phosphodiesterase 1 (TDP1): qHTS in cells in absence of CPT; DT40 Tdp1-/- hTDP1 cells, no CPT, ATP luminescence, 48 h; Potency, µM (titrated, usually from 46.2 µM), without a hit: at the highest dose activity change, negative = growth inhibition, hits mostly inhibitors; 420,000 compounds, 15% hits; AID 686978, 2013; further: potency means the concentration at half of the fitted maximal effect; nearly all actives have a fitted effect of over 55% in size
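Compound effects on proliferation are scored in DT40 Tdp1-/-;hTDP1 cells in the absence of CPT. ATP levels (CellTiter-Glo luminescence) are recorded after a ≥48 hr, 37 °C incubation.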
HT1080 IDH1KD tx – HT-1080 IDH1 knockdown cell toxicity (counter line). HT-1080 IDH1 knockdown viability, ATP luminescence, 48 h. Potency, µM (top dose mostly 46.1 µM), for the others: at the top dose activity, negative = toxicity, most hits filed as cytotoxic. 360,000 compounds, 2% hits. AID 686971;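 further: potency means the concentration at half of the fitted maximal effect; 0% = DMSO wells and -100% = cell-free medium wells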
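Viability of IDH1-knockdown HT-1080 fibrosarcoma cells was assessed by CellTiter-Glo after 48 h at 37 °C with titrated compound; concentration-effect curves were classified by fit quality and response size.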
The depositor's hits bear a star; i = inactive; ? = inconclusive; nt = no result shown; [ ] = another dose, or the depositor's remark. The list is not random: actives were taken first. Their share in the collection is about 19%. Unless noted, the call rests on the fitted dose curve; in most records, active means well fitted curve in the direction sought with a large enough effect; inconclusive means small, poorly fitted or top-dose-only effect, or another doubt; inactive means no such curve, though single readings can be large; an effect the other way counts as inactive or inconclusive. Unless noted, on the % scale 0 is the no-effect control and ±100 the full control effect.

SMILES	HT1080NT lethal	TDP1 cell CPT	uPA generation	IL1B secr inh	DT40 TDP1 no CPT	HT1080 IDH1KD tx
COc1ccccc1/C=C/C(=O)Nc1ccc2c(c1)OCCO2	-24%	8.2µM*	4µM*	-58*	10µM*	?
COc1cccc(-c2sc3ccc(OC)cc3c2-c2cnc(N3CCOCC3)nc2)c1	4%	-9%	nt	-8	-24%	-12%
COc1cc2nc(CC(O)c3nc4cc(OC)c(OC)cc4[nH]3)[nH]c2cc1OC (stereo not given)	nt	7.1µM*	nt	nt	6.3µM*	nt
CCC(=O)N1CCc2cc(S(=O)(=O)N3CCc4ccccc4C3)ccc21	14%	?	1%	15	-26%	7%
NC(=O)c1ccc[n+]([C@@H]2O[C@H](COP(=O)([O-])OP(=O)(O)OC[C@H]3O[C@@H](n4cnc5c(N)ncnc54)[C@H](O)[C@@H]3O)[C@@H](O)[C@H]2O)c1	nt	7%[21.1 µM]	nt	nt	-18%[21.1 µM]	nt
O=C1/C(=C/c2cccnc2)SC(=S)N1C1CCS(=O)(=O)C1 (stereo not given)	-24%	10µM*	-9%	-93*	9.2µM*	18µM*
COc1cccc(CSc2nc3ccncc3[nH]2)c1	-27%	?	?	4	18µM*	-25%
COc1ccc(N(C)C(=O)c2nn(-c3ccc(C)cc3)c(=O)n(C)c2=O)c(OC)c1	nt	0%	nt	nt	-9%	nt
COC(=O)c1ccc(=O)c2nc3/c(=C/O)c(O)cc(=O)c3[nH]c12	0%	21µM*	-28%	-6	?	-3%
c1csc(CNc2nc(-c3cccs3)nc3ccccc23)c1	-29%	0%	-3%	-22	-10%	?
COc1cc(C(=O)NCc2nnc(SCC(=O)NC3CCCC3)o2)cc(OC)c1OC	7%	9%	-2%	40	5%	11%
CCOC(=O)C1=C(COC(=O)c2ccc(Cl)c(S(=O)(=O)N3CCOCC3)c2)NC(=O)NC1C (stereo not given)	-6%	1%	7%	-2	2%	-6%
Cc1ccc(-c2n[nH]c(=S)n2/N=C/c2c(C)nn(-c3ccccc3)c2C)cc1	-4%	?	4%	3	16µM*	-1%
Cc1cccc(N(Cc2cc3ccccc3[nH]c2=O)C(=O)c2cccc(Cl)c2)c1	nt	23µM*	nt	nt	16µM*	nt
CCOc1ccc(C(=O)Nc2ccc(C(=O)OCc3cc(=O)n4c(C)csc4n3)cc2)cc1	nt	?	nt	nt	16µM*	nt
CN(C)CCCNC(=O)c1cc2sc3ccccc3c2s1	18µM*	?	-4%	-118*	?	18µM*
CCOC(=O)C1CCCN(C(=O)/C=C/c2ccccc2[N+](=O)[O-])C1 (stereo not given)	-3%	-5%	-3%	3	-6%	-5%
Cc1c(C(=O)Nc2ccc(F)c(F)c2)oc2ccc(S(=O)(=O)N(C)C3CCCCC3)cc12	nt	18µM*	nt	nt	15µM*	nt
Cc1cc(Cl)ccc1-c1nc(NCc2ccccc2)nc2ccsc12	?	?	nt	0	?	?
O=C(Nc1ccc2c(c1)CCC2)c1cc(=O)[nH]c2ccccc12	-3%	-13%	-1%	13	-18%	4%
C=C(C)COc1ccc(-c2[nH]ncc2Oc2ccccc2OCC)c(O)c1	?	?	2%	-63*	-23%	26µM*
CCN1C(=NCc2cccc(Cl)c2)N[C@@H](c2cccc(F)c2)C(C(=O)OC)=C1C	-22%	?	-6%	-70*	18µM*	-12%
NC(=O)c1ncn([C@@H]2O[C@H](CNCc3cccc(OC4CCCC4)c3)[C@@H](O)[C@H]2O)n1	10%	-12%	9%	-1	-16%	7%
COC(=O)c1cc(C)sc1NC(=O)C1CC(=O)NN1Cc1ccccc1 (stereo not given)	-5%	-27%	6%	10	?	-4%
Cc1nn(Cc2c(F)c(F)c(F)c(F)c2F)c(C)c1NC(=O)c1c([N+](=O)[O-])c(C)nn1C	7%	?	nt	-5	?	11%
SMILES	HT1080NT lethal	TDP1 cell CPT	uPA generation	IL1B secr inh	DT40 TDP1 no CPT	HT1080 IDH1KD tx
COc1ccc(NC(=O)c2c(NCc3cccc(OC)c3)sc3c2CCCC3)cc1	nt	?	nt	nt	23µM*	nt
CCn1c(CNc2ccccc2Cl)nnc1SCCN1CCCCC1	-1%	18µM*	6%	-8	16µM*	-6%
COc1ccccc1CN(C)CC(=O)Nc1cccc2ccccc12	-15%	26µM*	5%	-60*	26µM*	-23%
COc1ccc(OCC(=O)NNC(=O)C(=O)N2CCCC2)cc1	1%	-2%	1%	6	-3%	-6%
Cc1ccc(NC(=O)COC(=O)C2(C)CC2(Cl)Cl)cc1S(=O)(=O)N1CCOCC1 (stereo not given)	-1%	21µM*	1%	4	23µM*	2%
Cc1c(Cl)cccc1NC(=S)N1CCN(c2ccc([N+](=O)[O-])cn2)CC1	-1%	-1%	3%	-4	-14%	12%
COc1ccccc1C(=O)NNC(=S)NC(=O)c1cc(OC)c(OC)c(OC)c1	-18%	18µM*	?	122	6.5µM*	?
O=C1C(O)=C(O)C(=O)C(O)=C1O	nt	-6%	nt	nt	-17%	nt
O=c1oc2ccc3ccccc3c2cc1-c1nnc(-c2ccccc2)o1	0%	?	-14%	-58*	?	2%[9.24 µM]
CC(c1ccccn1)N(C)C(=O)c1ccc2nc(Cc3ccccc3F)oc2c1 (stereo not given)	5%	-12%	-5%	i	?	1%
COc1ccc(-c2cnc(C)o2)cc1S(=O)(=O)Nc1ccc(F)cc1F	nt	1%	nt	nt	-22%	nt
C/C(=N/NC(=O)Cc1cccc2ccccc12)c1cccs1	-2%	?	1%	1	16µM*	2%
Cc1ccc(C)c(OCCC(=O)N2CCN(S(=O)(=O)c3ccc([N+](=O)[O-])cc3)CC2)c1	-2%	?	10%	25	?	0%
COC(=O)c1cc2oc(C)cc2n1CC(=O)Nc1ccc(C)cc1C	nt	-21%	nt	nt	-27%	nt
O=C(c1ccccc1)N1CCN(c2ncnc3c2cnn3-c2ccccc2)CC1	-11%	23µM*	1%	3	21µM*	-7%
